The record followed here is PubChem BioAssay.

Activity calls are given as the source filed them.

The nature of assay [1]: small molecules captured by biotinylated probe aFSTL3 – biochemical, small-molecule microarray, fluorescence 635/667, stem cell growth factor project, primary screen (AID 1064).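 Note: measures binding of the biotinylated anti-FSTL3 antibody to printed compounds.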 Particulars: higher = more signal.
The nature of assay [2]: binders from COS7 lysate, DM2A8 probe, primary screen, torsin A project, cell lysate, small-molecule microarray, fluorescence 635/667 (AID 1065). The note with it: higher = more signal, COS7 lysate expressing mutant human TOR1A.
Assay [3] in a line: small molecules captured by biotinylated probe aFGF2 – biochemical, small-molecule microarray, fluorescence 635/667, stem cell growth factor project, primary screen (AID 1067).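 Note: measures binding of biotinylated aFGF2 protein to printed compounds on slides; z-score merges feature fluorescence and signal-to-noise across triplicate slides.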 The note with it: higher = more signal.
The nature of assay [4]: small molecules captured by biotinylated probe aFGF10 – biochemical, small-molecule microarray, fluorescence 635/667, stem cell growth factor project, primary screen (AID 1071).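 Note: score merges 667 nm spot intensity and signal to noise from triplicate slides.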 The note with it: higher = more signal.
Assay [5] concerns the target Neurogenic locus notch homolog protein 2 (Homo sapiens) (UniProt Q04721). In words: small molecules binding Notch2 protein – biochemical, small-molecule microarray, 635 nm fluorescence, stem cell growth factors, primary screen (AID 1073). The note with it: higher = more signal.
For assay [6], the target named is Pro-neuregulin-1, membrane-bound isoform (Homo sapiens) (UniProt Q02297). Kind of assay: small molecules binding neuregulin-1 protein – biochemical, small-molecule microarray, fluorescence 635/667, psychiatric disease protein project, primary screen (AID 1075).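 Note: score combines 667 nm spot fluorescence with signal to noise.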 Particulars: NRG1 binding, 635 nm fluorescence, higher = more signal.
Assay [7] has as its system Neuregulin-1 EGF-like domain. Kind of assay: small molecules binding NRG1 EGF domain – biochemical, small-molecule microarray, 635 nm fluorescence, primary screen (AID 1081).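 Note: binding of the protein to compounds printed on small-molecule microarray slides.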 The note with it: higher = more signal.
Assay [8] in a line: FRG1 expression reporter modulators in myotubes – cell-based, C2C12 myotubes, firefly/Renilla luciferase, luminescence, FRG1 inhibition for FSHD, primary screen (AID 1084). Particulars: FRG1 promoter luciferase, higher = more signal, called active from +8 up or from −8 down.
Assay [9] can be described thus: small molecules captured by biotinylated probe aFST – biochemical, small-molecule microarray, fluorescence 635/667, stem cell growth factor project, primary screen (AID 1086).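 Note: score merges 667 nm fluorescence with signal-to-noise of each printed compound spot.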 Particulars: higher = more signal.
Assay [10] can be described thus: binders of probe aHhip on microarray, primary screen, stem cell growth factor project, biochemical, small-molecule microarray, fluorescence 635/667 (AID 1087).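 Note: score merges spot fluorescence at 667nm with spot signal to noise ratio.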 Particulars: higher = more signal.
Assay [11] concerns PRMT1 (protein arginine N-methyltransferase 1). In words: small molecules binding arginine methyltransferase PRMT1 – biochemical, small-molecule microarray, 635 nm fluorescence, primary screen (AID 1088).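 Note: binding of Prmt1 protein to compounds spotted on small-molecule microarray slides.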 Particulars: higher = more signal.
Assay [12] can be described thus: growth effects on S. cerevisiae YJM789 – YJM789 clinical isolate, OD600, 24 h, basal, primary screen (AID 1089).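 Note: growth of clinical yeast isolate S. cerevisiae YJM 789 seeded 1000 cells per well; test concentration not given here.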 Particulars: higher = more signal, called active from +8 up or from −8 down.
Assay [13] in a line: S. pombe growth modifiers, basal conditions – strain 972, OD600, 24 h, no modulator, primary screen (AID 1090).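 Note: basal condition with compound alone and no growth modifier present; test concentration not given here.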 The note with it: S. pombe 972 growth, higher = more signal, called active from +8 up or from −8 down.
Assay [14] can be described thus: budding yeast growth modifiers under rapamycin – strain BY4716, OD600, 96 h, primary screen (AID 1091). Note: test concentration not given here. The note with it: S. cerevisiae BY4716 + rapamycin, higher = more signal, called active from +8 up or from −8 down.
The target of assay [15] is Torsin-1A-interacting protein 2 (Homo sapiens) (UniProt Q8NFQ8). Kind of assay: small molecules binding lysate-expressed LULL1 – cell lysate, human LULL1 lysate, 635/667 nm fluorescence, primary screen (AID 1092).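 Note: probe is lysate of COS7 cells overexpressing human LULL1; score merges per-feature 667 nm fluorescence with signal-to-noise.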 Particulars: small-molecule microarray, hLULL1 lysate binding, 635 nm fluorescence; higher = more signal.
The nature of assay [16]: optical density change of DRC41 E. coli – strain DRC41, OD650, 24 h, E. coli filamentation project, primary screen (AID 1093).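 Note: MC1000 strain lacking acrAB efflux and sulA so SOS filamentation is blocked; test concentration not given here.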 The note with it: E. coli DRC41 growth, higher = more signal, called active from +8 up or from −8 down.
Assay [17] is described as follows: probe aLefty2 binding to arrayed compounds – biochemical, biotinylated probe, 635/667 nm fluorescence, primary screen (AID 1094).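 Note: score merges spot fluorescence near 667 nm with spot signal-to-noise ratio.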 Particulars: small-molecule microarray, higher = more signal.
Assay [18] concerns Noggin (protein binding on small-molecule microarray). Kind of assay: small molecules binding Noggin protein – biochemical, 635/667 nm fluorescence, primary screen (AID 1095).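 Note: score merges 667 nm feature fluorescence with signal to noise over triplicate slides.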 The note with it: 635 nm fluorescence, higher = more signal.
The target of assay [19] is Neurogenic locus notch homolog protein 3 (Homo sapiens) (UniProt Q9UM47). In words: small molecules binding NOTCH3 protein – biochemical, 635/667 nm fluorescence, primary screen (AID 1096). Particulars: small-molecule microarray, 635 nm fluorescence, higher = more signal.
A short description of assay [20]: probe aEGFR binding to arrayed compounds – biochemical, biotinylated probe, 635/667 nm fluorescence, primary screen (AID 1097).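 Note: probe is a biotinylated anti-EGFR antibody binding compounds printed on slides; score combines fluorescence near 667 nm and signal to noise of each spot.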 Particulars: small-molecule microarray, higher = more signal.

Neurogenic locus notch homolog protein 2 (Homo sapiens), sequence (Q04721 whole entry, looked up, canonical isoform): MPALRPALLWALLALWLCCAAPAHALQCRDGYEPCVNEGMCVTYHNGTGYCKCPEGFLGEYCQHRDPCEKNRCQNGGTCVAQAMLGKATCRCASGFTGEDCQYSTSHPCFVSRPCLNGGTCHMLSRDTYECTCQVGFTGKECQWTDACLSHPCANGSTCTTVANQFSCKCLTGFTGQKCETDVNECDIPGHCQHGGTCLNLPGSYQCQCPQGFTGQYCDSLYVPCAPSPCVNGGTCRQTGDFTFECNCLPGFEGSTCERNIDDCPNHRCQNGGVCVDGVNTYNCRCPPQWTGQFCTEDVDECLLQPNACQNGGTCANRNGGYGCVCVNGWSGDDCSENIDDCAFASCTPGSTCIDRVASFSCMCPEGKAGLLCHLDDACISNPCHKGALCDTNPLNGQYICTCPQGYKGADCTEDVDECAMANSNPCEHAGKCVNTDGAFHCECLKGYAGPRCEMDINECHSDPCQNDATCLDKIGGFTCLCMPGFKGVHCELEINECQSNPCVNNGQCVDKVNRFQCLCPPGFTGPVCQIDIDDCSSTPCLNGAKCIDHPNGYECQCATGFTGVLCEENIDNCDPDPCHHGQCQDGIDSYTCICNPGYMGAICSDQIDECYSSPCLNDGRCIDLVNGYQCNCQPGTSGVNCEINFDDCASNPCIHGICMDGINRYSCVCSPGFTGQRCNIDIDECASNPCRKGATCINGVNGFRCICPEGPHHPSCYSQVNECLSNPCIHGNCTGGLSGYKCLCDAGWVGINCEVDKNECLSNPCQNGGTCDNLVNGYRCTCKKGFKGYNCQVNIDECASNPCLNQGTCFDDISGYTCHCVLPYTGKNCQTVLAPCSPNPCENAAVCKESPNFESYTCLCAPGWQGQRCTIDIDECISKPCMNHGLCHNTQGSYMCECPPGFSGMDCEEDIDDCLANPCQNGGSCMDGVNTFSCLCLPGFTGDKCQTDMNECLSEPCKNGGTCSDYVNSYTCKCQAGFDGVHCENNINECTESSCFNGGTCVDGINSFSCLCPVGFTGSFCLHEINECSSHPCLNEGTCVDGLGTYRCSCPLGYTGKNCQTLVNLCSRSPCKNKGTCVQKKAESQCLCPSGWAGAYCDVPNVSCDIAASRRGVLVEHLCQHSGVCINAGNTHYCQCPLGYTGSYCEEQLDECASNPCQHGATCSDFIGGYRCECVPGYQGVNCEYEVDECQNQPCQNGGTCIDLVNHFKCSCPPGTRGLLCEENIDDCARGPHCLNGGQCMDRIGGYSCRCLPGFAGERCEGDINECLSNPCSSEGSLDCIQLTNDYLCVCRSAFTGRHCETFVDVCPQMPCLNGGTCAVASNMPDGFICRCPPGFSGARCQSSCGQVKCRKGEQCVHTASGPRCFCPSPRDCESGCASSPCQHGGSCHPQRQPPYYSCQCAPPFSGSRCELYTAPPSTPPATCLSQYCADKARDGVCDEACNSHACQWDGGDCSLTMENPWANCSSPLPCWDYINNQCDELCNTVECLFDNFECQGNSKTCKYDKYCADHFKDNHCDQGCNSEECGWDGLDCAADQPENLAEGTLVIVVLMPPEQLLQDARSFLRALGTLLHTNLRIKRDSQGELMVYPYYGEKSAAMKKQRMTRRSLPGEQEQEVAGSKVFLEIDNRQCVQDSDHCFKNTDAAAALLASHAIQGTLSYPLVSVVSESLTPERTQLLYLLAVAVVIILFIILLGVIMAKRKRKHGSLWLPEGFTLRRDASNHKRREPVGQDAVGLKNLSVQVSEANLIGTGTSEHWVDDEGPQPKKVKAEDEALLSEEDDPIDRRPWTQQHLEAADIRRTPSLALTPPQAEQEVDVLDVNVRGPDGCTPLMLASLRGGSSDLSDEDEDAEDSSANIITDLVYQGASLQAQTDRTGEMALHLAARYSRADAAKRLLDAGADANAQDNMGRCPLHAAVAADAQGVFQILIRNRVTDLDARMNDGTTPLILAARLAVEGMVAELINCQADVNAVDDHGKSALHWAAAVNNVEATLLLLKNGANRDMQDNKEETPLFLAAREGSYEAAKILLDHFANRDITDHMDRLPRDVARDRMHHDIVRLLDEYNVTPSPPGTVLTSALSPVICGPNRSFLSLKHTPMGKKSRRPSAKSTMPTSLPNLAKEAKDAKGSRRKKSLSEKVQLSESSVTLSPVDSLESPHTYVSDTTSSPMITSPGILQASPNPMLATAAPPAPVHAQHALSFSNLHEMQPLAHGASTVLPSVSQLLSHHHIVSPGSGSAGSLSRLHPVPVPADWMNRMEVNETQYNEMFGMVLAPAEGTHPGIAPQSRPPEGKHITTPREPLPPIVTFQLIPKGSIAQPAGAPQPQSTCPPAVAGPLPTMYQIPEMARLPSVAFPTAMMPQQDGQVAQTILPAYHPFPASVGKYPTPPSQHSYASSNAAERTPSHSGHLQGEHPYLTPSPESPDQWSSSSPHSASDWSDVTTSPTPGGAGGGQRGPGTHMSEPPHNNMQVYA
Pro-neuregulin-1, membrane-bound isoform (Homo sapiens), sequence (Q02297 whole entry, looked up, the tested form may be a part, canonical isoform): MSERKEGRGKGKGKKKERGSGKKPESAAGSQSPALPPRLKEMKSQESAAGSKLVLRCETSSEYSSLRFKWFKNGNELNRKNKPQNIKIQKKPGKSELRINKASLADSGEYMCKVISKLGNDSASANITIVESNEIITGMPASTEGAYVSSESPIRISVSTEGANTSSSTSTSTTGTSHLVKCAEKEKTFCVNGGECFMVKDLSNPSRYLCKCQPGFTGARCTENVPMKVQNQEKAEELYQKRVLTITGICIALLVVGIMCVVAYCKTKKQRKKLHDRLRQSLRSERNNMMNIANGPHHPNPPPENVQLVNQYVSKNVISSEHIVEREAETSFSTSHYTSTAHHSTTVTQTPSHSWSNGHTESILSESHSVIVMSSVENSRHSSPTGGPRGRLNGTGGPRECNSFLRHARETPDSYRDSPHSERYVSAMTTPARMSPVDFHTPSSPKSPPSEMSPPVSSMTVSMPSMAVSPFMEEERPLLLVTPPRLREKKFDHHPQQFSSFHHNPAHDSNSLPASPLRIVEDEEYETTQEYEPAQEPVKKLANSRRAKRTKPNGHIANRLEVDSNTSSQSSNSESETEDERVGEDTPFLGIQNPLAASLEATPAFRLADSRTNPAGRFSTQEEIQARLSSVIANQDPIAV
Torsin-1A-interacting protein 2 (Homo sapiens), sequence (Q8NFQ8 whole entry, looked up): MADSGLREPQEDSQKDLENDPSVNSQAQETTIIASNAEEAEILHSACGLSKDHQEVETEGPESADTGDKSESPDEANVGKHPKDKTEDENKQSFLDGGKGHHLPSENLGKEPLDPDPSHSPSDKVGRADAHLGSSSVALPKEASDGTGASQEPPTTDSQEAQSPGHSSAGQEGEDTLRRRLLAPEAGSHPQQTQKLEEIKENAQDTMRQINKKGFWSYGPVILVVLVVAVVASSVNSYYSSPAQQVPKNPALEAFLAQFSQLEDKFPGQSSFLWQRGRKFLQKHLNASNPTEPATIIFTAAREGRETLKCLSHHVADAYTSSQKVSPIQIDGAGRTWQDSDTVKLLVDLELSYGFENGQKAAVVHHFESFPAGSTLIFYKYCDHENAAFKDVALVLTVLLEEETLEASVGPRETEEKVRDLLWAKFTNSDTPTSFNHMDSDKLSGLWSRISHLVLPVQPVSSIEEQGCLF

In the case of `COC(=O)[C@@]1(Cc2ccccc2)[C@H]2c3cc(C(=O)N4CCCC4)n(Cc4cc(F)cc5c4OCOC5)c3C[C@H]2CN1C(=O)c1ccccc1`, the composite z-score is 0.752 in [1]; -0.234 in assay [2]; 0.356 in assay [3]; 0.762 in [4]; 1.73 in [5]; 1.1 in [6]. Also, the composite z-score in [7] was 1.22; in assay [9], 0.929; in [10] it was -0.0905; in [11], -0.149; in [15], 3.29; in [17] it was 0.331. For the same compound, the results for the composite z-score in assay [18], in assay [19] and in assay [20] were -0.584, 0.924 and 0.115, respectively. The z-score was -0.223 (inactive) in [8]; 1.33 (inactive) in assay [12]; 1.17 (inactive) in [13]; 0.509 (inactive) in assay [14]; -0.542 (inactive) in [16].
Consider `O=C1OCC=C[C@H]2OC34C=CCN(c5ccc(Cl)cc5)C(=O)[C@H]3N(CCCCCO)C(=O)[C@@H]4[C@@H]12` (stereo not given in full), for which the composite z-score is 0.716 in assay [1]; 1.77 in assay [2]; -0.163 in [3]; -0.815 in assay [4]; -1.07 in assay [5]; -0.0571 in assay [6]. For the same compound, the composite z-score in assay [7] was 1.06; in [9], -0.354; in assay [10] it was -0.236; in assay [11], -0.449; in assay [15], 2.58; in assay [17], -0.117. Further, the composite z-score in [18] was -1.64; in [19] it was -0.68; in assay [20] it was -0.208. The z-score was -0.633 (inactive) in [8]; -0.984 (inactive) in [12]; -1.03 (inactive) in [13]; -0.497 (inactive) in [14]; 1 (inactive) in assay [16].
`C=C(C(=O)CC[C@H](OC(C)=O)c1cccc(OCCO)c1)C(C)C`: the composite z-score in [1] is 0.125; in assay [2], -0.152; in assay [3], -0.189; in assay [4], -0.582; in assay [5], -0.739; in assay [6], 0.007. The composite z-score in assay [7] is -0.526; in [9], -0.675; in assay [10] it was -0.0994; in [11], 0.385; in assay [15], 0.355; in assay [17] it was -0.121. Besides, the figures for the composite z-score in assay [18], in assay [19] and in assay [20] were -0.621, -0.594 and -0.113, respectively. Besides, the z-score in assay [8] is 0.422 (inactive); in [12], 0.574 (inactive); in [13], -0.299 (inactive); in assay [14], -0.0905 (inactive); in assay [16], 1.04 (inactive).
Take `NC(=O)N1C(=O)C2C(C1=O)C1C=C(c3ccc(CO)cc3)C2C(C2CC2)N1Cc1sc2ccccc2c1Cl` (stereo not given): the composite z-score was -0.418 in [1]; 2.2 in assay [2]; 0.0433 in [3]; 1.17 in assay [4]; 1.19 in assay [5]; 1.6 in assay [6]. In addition, the composite z-score worked out at 1.28 in [7]; 0.32 in assay [9]; 0.0623 in assay [10]; 1.54 in assay [11]; 2.68 in [15]; 0.0139 in assay [17]. The composite z-score is 0.695 in assay [18], 1.06 in [19] and -0.0271 in [20]. Moreover, the z-score was -1.27 (inactive) in assay [8]; 2.22 (inactive) in assay [12]; -2.31 (inactive) in [13]; 0.266 (inactive) in assay [14]; 1.34 (inactive) in assay [16].
Consider `COCCOC(=O)N1C(=O)[C@@]2(c3cc(C#CC4(O)CCCCCC4)ccc31)[C@H](c1ccccc1OCCO)N1[C@H](c3ccccc3)[C@H](c3ccccc3)OC(=O)[C@H]1[C@@H]2C(N)=O`, for which the composite z-score in assay [1] was -0.452; in assay [2], 0.447; in assay [3], 0.0038; in assay [4], 0.498; in [5] it was 1.35; in [6], 0.102. Further, the composite z-score in assay [7] is 1.16; in assay [9] it was 0.489; in assay [10] it was -0.0672; in assay [11], 1.54; in assay [15] it was 2.24; in [17], -0.102. The composite z-score in assay [18] was found to be 1.06; in [19] it was 1.05; in assay [20], 0.0254. The z-score in [8] was -1.17 (inactive); in [12], 1.74 (inactive); in assay [13] it was 0.699 (inactive); in assay [14], 5.17 (inactive); in assay [16], -0.175 (inactive).
